Source: PubChem BioAssay (EPA / NIEHS)
Calls of active or inactive are those of the source. How the source made its calls: active means hit-call score of the fitted dose curve at least 0.9, where 1 is the maximum; inactive means score below 0.9.

test: CCTE_Shafer_MEA_acute_per_burst_spike_number_mean: CCTE's Neural Acute Assay for Average Number of Spikes Per Burst, Shafer Lab (AID 2284015);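 further: hits are decreases in mean spikes per burst versus baseline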
Protocol: CCTE_Shafer_MEA_acute assay is conducted using Axion Biosystems 48 well microelectrode array (MEA) plates and Maestro recording system. Each well of the MEA plate contains a grid of 16 microelectrodes embedded in the culture surface. Electrically active cells, such as neurons, can be cultured over the electrodes, and electrical activity in these cells can be recorded extracellularly. The spontaneous firing of neurons is captured from each electrode on a microsecond timescale providing both temporally and spatially precise data. […] The CCTE_Shafer_MEA_acute assay uses primary cultures of rat cortical neurons. As these cultures mature over time, neural networks develop functional activity and form cohesive networks in which electrical activity can be highly coordinated. Baseline 40-minute recordings are made on days post-plating 13 or 15, followed by a secondary 40-minute recording after chemical exposure.CCTE_Shafer_MEA_acute_per_burst_spike_number_mean is a component of the CCTE_Shafer_MEA_acute assay. It measures the average number of spikes (action potential firings) in a single-electrode burst (temporally-clustered group of spikes) during a recording in a microelectrode array (MEA) using Axion Biosystems Maestro 768 channel amplifier with the AxIS adaptive spike detector. The recordings before and after chemical treatment are used to calculate a percent change in the mean number of spikes per burst in each well.Data from the assay component CCTE_Shafer_MEA_acute_per_burst_spike_number_mean was analyzed into 1 assay endpoint. This assay endpoint, CCTE_Shafer_MEA_acute_per_burst_spike_number_mean, was analyzed in the negative analysis fitting direction relative to DMSO as the negative control and baseline of activity. Using a type of functional reporter, gain or loss-of-signal activity can be used to understand electrical activity.
Spontaneous activity in the cortical cultures was recorded using an Axion Biosystems Maestro 768 channel amplifier and Axion Integrated Studios (AxIS) v1.8 (or later) software. The amplifier recorded from all channels simultaneously (gain = 1200 x; sampling rate = 12.5 kHz/channel): raw signals were filtered with a Butterworth band-pass filter (300-5000 Hz), which filters out slower local field potentials leaving only fast potentials, i.e., "spikes", arising from extracellular currents associated with action potentials (Pine 2006; Wheeler and Nam 2011). On-line spike detection of filtered signals was conducted with the AxIS adaptive spike detector, using a threshold of 8x the root mean squared (rms) noise on each channel. Any electrodes with rms noise levels greater than 5 uV were grounded (e.g., no data were recorded). Once grounded, an electrode was grounded for the duration of the experiment. All recordings were conducted at 37 C. Wells were deemed usable if on the day of the exposure >/= 10 electrodes were active (defined as >/= 5 spikes/min). On DIV 13 or 15, a minimum of three wells from one cortical culture preparation were treated with each compound (0.03-40 uM). Prior to recording baseline activity, each mwMEA plate was placed in the Maestro at 37 C and allowed to sit for 20 min while firing rates stabilized. Baseline activity (40 min) was recorded before the addition of each compound. An additional 40 min of spontaneous activity was recorded in the presence of each compound. Changes in network parameters relative to baseline were assessed following compound treatment.

Structure (SMILES) | outcome | AC50
OC(CCl)CCl | inactive | 
CCCCCCCC1CCC(=O)O1 (stereo not drawn) | inactive | 
C=CCc1cc(S(=O)(=O)c2ccc(O)c(CC=C)c2)ccc1O | inactive | 
c1ccc(C(O[C@@H]2CCCN(CCc3ccc4c(c3)OCO4)C2)c2ccccc2)cc1 | inactive | 
COCc1nnc(-c2ccc[n+]([O-])c2)n1-c1c(Cl)c(Cl)cc2[nH]c(=O)c(=O)[nH]c12 |  | 8.06 µM (active)
CC[C@H](C)C(=O)O[C@H]1C[C@H](O)C=C2C=C[C@H](C)[C@H](CC[C@@H](O)C[C@@H](O)CC(=O)O)[C@H]21 | inactive | 
Cc1ncc([C@@H](CCCCCCc2ccc3c(n2)NCCC3)CC(=O)O)cn1 | inactive | 
COc1cc2c(c(OC)c1OC)-c1ccc(OC)c(=O)cc1[C@@H](NC(C)=O)CC2 | inactive | 
O=S(=O)(O)c1ccc(N=Nc2c(O)ccc3cc(S(=O)(=O)O)ccc23)cc1 | inactive | 
CCCc1ccccc1 | inactive | 
c1ccc2cc3ccccc3cc2c1 | inactive | 
CCCCCCCC/C=C\CCCCCCCC(=O)OC[C@@H](O)[C@H]1OC[C@H](O)[C@H]1O | inactive | 
CCc1ccc(O)c(C(C)(C)C)c1 |  | 30.3 µM (active)
CC(C)C(=O)Nc1ccc([N+](=O)[O-])c(C(F)(F)F)c1 |  | 4.66 µM (active)
OCc1ccccc1 | inactive | 
Cn1c(=O)c2[nH]cnc2n(C)c1=O | inactive | 
CCCCC(CC)C(=O)OCCOCCOCCOC(=O)C(CC)CCCC (stereo not drawn) | inactive | 
COc1cc(C(C)C)c2c(c1)S(=O)(=O)N(COc1cc(=O)n3cccc(OCCN4CCCCC4)c3n1)C2=O | inactive | 
